Results reported in PubChem BioAssay.
The other results are listed elsewhere or left out. Records with an inconclusive call do not appear. Active and inactive are the calls of the source.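 How the source made its calls, unless noted: active means a full or partial loss of lipid-probe fluorescence in the fish gall bladder, intestine or both, judged by eye; inactive means no fluorescence loss, or compound toxic to the fish.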

Columns and labels:
[1] = inhibitors of TNFa-induced NFkB p65 translocation, primary screen, imaging, HUVEC, MLSMR starter and 10KST1 sets (AID 438;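 active means inhibition above 20% together with a positive visual image hit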;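 further: compound added about 3h40 before a 20 min TNFalpha stimulation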;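 on inhibition: signal is the nuclear over cytoplasmic p65 intensity ratio per well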); conditions: HUVEC TNFa-induced p65 nuclear translocation; cell count: measured here: nuclei count (cytotoxicity indicator), at 2.08 µM unless noted; inhibition: at 2 µM, stronger effect = higher value unless noted
[2] = inhibitors of mutant huntingtin aggregation, primary screen, imaging, exon1htt(103Q)mCFP cells, high-content imaging (AID 483;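 active means visual image review flags a hit and inhibition of aggregation exceeds 20%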;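 further: compound exposure lasted 3 days before fixation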;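 on nuclei count: percent of the per-plate median nuclei count of sample wells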); conditions: exon1htt(103Q)mCFP cell line, aggregate imaging, at 2 µM; inhibition of aggregation: stronger effect = higher value; nuclei count: measured here: cell count, toxicity
[3] = inhibitors of E-selectin induction by TNFa, primary screen, imaging, HUVEC, immunofluorescence, MLSMR starter and 10KST1 sets (AID 487;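 active means visually confirmed hit in the image check and inhibition above 20%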;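 on inhibition: signal is fraction of cell area covered by stained E-selectin grains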;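 on nuclei count: 100% = median nuclei count of all wells on the same plate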); conditions: HUVEC TNFalpha-induced E-selectin immunofluorescence imaging, at 2 µM; inhibition: stronger effect = higher value; nuclei count: measured here: cell number, toxicity
[4] = DUSP6 inhibitors restoring Erk phosphorylation by chemical complementation, primary imaging in DUSP6-transfected HeLa (AID 609;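 active means compounds giving at least 50% inhibition in the cell-based MKP-3 phosphatase rescue imaging test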;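 on inhibition: phospho-Erk level distribution per well compared with pooled transfected vehicle control wells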); conditions: HeLa MKP-3 transfected, phospho-Erk imaging KS statistic, at 10 µM
[5] = target: Dual specificity protein phosphatase 6 (Homo sapiens) (UniProt Q16828); test: as above; conditions: HeLa MKP-3 transfected, phospho-Erk imaging KS statistic, at 10 µM, stronger effect = higher value
[6] = target: Voltage-gated potassium channel subunit beta-2 (Rattus norvegicus) (UniProt P62483); test: KvBeta enzyme negative modulators, primary screen, biochemical, NADPH fluorescence (AID 622;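 active means fluorescence slope higher than the sample average by over 3 SD, cut at about -0.22 in these data, passing the limit was not always enough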;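 further: slope of raw intensity against log time taken from 70 to 1610 s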); conditions: recombinant KvBeta, 4-cyanobenzaldehyde reduction, at 10 µM, stronger effect = higher value
[7] = target: Voltage-gated potassium channel subunit beta-2 (Rattus norvegicus) (UniProt P62483); test: KvBeta positive modulators, primary screen, biochemical, NADPH fluorescence (AID 623;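 active means NADPH fluorescence slope more negative than the mean of all samples by about 3 SD, 99.7% confidence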;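 further: fluorescence intensity change per second fitted from 20 to 320 s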); conditions: Recombinant KvBeta, NADPH fluorescence decrease slope, 10 min; at 10 µM; stronger effect = lower value
[8] = target: Alpha-2C adrenergic receptor (Homo sapiens) (UniProt P18825); test: modulators of alpha2C/GIRK thallium flux, primary screen, cell-based, HEK293 alpha2C/GIRK1/2 (AID 624;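 active means fluorescence slope after compound addition differing from the mean of all screened samples at 99.7% confidence, in either direction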;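 further: slope of fluorescence ratio to pre-addition baseline per second over 15 to 24 s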); conditions: thallium flux BTC fluorescence, at 10 µM, actives lie on both sides
[9] = inhibitors of larval lipid processing in zebrafish, primary screen, whole organism, PED6 fluorescence, gall bladder and intestine (AID 686); conditions: Zebrafish larvae PED6 lipid processing, fluorescence scoring;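 further: larvae 5 to 7 days old with five fish per well; signal comes from phospholipase A2 cleavage of quenched PED6 carried via bile; overnight exposure to compound and PED6 before scoring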
[10] = inhibitors of Chlamydomonas gravitaxis, primary screen, whole organism, Chlamydomonas reinhardtii, WT vs cilia-less mutant, absorbance, 96-well (AID 463189;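 active means inhibition at or above 50% relative to wild type and mutant plate controls; inactive means inhibition below 50%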;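 further: 0% = wild type cc124 cells in DMSO and 100% = ciliumless bld1 mutant cells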); conditions: OD600 absorbance, 2 days, at 10 µM, stronger effect = higher value
[11] = inhibitors of Sendai virus-induced IRF3 signaling, primary screen, TLR/RLR signaling modifier project, cell-based, Sendai virus stimulus, luciferase, 10K MLSCN set (AID 602276;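 active means inhibition at or above 50% at 10 µM; inactive means inhibition below 50%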;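 further: firefly luciferase from ISG56 promoter only with Renilla not read in this screen; 0% = Sendai virus plus DMSO and 100% = medium plus DMSO without virus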); conditions: HEK293 RL24 IRF3 luciferase reporter, at 10 µM, stronger effect = higher value
[12] = inhibitors of poly I:C-induced TLR3 signaling, primary screen, cell-based, poly I:C stimulus, luciferase, 10K MLSCN set (AID 602277;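 active means inhibition of the reporter signal at or above 50%; inactive means inhibition below 50%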); conditions: HEK293-TLR3 RL24 IRF3 luciferase reporter, at 10 µM, stronger effect = higher value
[13] = target: Muscarinic acetylcholine receptor M4 (Homo sapiens) (UniProt P08173); test: compounds altering M4/GIRK thallium flux, either direction, primary screen, M4 allosteric agonist project, cell-based, HEK293 M4/GIRK, BTC-AM (AID 625;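 active means fluorescence slope after compound addition differing from the mean of all tested samples at 99.7% confidence, mostly higher but some lower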;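 further: thallium influx through GIRK channels coupled to M4 in HEK293 cells with BTC-AM dye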); conditions: at 10 µM, actives lie on both sides
[14] = target: Solute carrier family 12 member 5 (Homo sapiens) (UniProt Q9H2X9); test: KCC2 modulators in sodium-free buffer, confirmation, cell-based, HEK293 KCC2, thallium flux, secondary assay (AID 1713;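 active means thallium flux slope above the same plate's solvent-only control mean plus 3 SD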); conditions: FluoZin2 fluorescence, at 10 µM, stronger effect = higher value
[15] = target: Solute carrier family 12 member 5 (Homo sapiens) (UniProt Q9H2X9); test: KCC2 modulators without ouabain present, confirmation, cell-based, HEK293 KCC2, thallium flux, FluoZin2, secondary assay 2 (AID 1715;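 active means thallium flux slope more than 3 SD above or below the plate's solvent-only control mean, mostly below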;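 further: raw slope with 0.1% DMSO as baseline and bumetanide as block control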); conditions: HEK293-KCC2, thallium flux FluoZin2 fluorescence; at 10 µM; actives lie on both sides
[16] = thallium flux modulation in parental HEK cells, confirmation, counter-screen for KCC2 modulator project, cell-based, counterscreen 1 (AID 1716;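 active means thallium flux rate significantly above the same plate's solvent-only control wells, beyond their mean plus 3 SD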); conditions: HEK293 parental cells, thallium flux FluoZin2, ouabain; at 10 µM; baseline-ratio fluorescence slope, 10–20 s after thallium
[17] = target: Solute carrier family 12 member 5 (Homo sapiens) (UniProt Q9H2X9); test: KCC2 inhibitors and activators, ouabain retest, confirmation, HEK-KCC2 cells (AID 1717;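 active means thallium flux slope beyond 3 SD from same-plate DMSO control mean in most replicates, usually higher, sometimes lower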;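 further: slope of initial-normalized fluorescence between seconds 10 and 20 after thallium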); conditions: HEK293-KCC2, thallium flux FluoZin2 fluorescence, at 10 µM, bidirectional: low = inhibitor, high = activator
[18] = measured here: cell density z-score
[19] = measured here: nuclear c-Myc green intensity z-score
[20] = measured here: nuclear pErk red intensity z-score, stronger effect = higher value

Chain of Voltage-gated potassium channel subunit beta-2 (Rattus norvegicus) (P62483 whole entry, looked up): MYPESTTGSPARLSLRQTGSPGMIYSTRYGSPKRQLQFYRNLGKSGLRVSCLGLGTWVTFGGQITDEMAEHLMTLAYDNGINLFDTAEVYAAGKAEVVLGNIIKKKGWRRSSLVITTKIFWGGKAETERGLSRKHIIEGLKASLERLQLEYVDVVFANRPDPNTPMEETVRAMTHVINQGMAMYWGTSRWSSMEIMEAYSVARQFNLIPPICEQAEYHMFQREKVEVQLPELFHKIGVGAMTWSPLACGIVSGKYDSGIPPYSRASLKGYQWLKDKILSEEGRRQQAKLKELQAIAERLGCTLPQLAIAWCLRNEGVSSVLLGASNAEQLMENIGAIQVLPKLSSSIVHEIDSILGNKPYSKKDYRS
Chain of Solute carrier family 12 member 5 (Homo sapiens) (Q9H2X9 whole entry, looked up): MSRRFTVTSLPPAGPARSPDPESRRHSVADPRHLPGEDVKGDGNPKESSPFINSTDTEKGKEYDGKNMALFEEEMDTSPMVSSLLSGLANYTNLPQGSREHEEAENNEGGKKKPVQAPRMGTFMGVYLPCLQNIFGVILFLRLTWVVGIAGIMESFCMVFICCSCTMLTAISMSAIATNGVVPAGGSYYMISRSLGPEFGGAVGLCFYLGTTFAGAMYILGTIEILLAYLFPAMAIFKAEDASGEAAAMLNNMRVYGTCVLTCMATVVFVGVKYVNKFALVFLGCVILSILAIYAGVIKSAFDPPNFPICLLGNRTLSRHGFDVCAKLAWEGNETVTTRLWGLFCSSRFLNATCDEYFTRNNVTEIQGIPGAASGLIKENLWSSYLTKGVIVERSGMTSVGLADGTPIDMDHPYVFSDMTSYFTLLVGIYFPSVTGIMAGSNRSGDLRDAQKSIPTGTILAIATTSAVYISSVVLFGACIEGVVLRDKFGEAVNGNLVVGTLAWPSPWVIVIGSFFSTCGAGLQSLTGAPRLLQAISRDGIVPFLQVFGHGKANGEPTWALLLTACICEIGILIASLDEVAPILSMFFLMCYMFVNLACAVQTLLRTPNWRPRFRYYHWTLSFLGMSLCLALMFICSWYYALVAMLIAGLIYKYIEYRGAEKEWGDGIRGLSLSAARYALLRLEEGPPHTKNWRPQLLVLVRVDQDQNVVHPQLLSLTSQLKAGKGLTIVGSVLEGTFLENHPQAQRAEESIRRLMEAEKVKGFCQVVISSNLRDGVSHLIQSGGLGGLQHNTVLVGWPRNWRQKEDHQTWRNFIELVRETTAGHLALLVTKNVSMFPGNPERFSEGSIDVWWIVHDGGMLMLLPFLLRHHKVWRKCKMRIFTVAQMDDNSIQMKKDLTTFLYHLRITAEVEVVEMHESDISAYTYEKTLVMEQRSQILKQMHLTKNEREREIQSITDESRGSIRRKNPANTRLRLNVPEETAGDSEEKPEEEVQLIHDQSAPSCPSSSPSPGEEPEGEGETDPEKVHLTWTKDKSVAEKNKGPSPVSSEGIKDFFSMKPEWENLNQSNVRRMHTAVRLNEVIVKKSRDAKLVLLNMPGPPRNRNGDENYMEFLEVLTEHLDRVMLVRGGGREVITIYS
Chain of Alpha-2C adrenergic receptor (Homo sapiens) (P18825 whole entry, looked up): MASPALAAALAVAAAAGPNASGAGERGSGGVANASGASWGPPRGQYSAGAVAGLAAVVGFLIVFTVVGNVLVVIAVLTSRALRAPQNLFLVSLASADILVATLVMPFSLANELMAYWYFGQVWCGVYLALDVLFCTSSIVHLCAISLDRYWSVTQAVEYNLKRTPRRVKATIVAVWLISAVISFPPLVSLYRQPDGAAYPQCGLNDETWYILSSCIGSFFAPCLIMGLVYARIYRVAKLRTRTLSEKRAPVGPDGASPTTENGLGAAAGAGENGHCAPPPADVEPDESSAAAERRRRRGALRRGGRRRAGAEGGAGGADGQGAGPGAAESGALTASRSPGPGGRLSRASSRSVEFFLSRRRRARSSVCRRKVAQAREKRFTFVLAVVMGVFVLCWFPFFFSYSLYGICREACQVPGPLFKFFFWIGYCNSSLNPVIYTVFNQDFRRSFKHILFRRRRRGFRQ
Chain of Dual specificity protein phosphatase 6 (Homo sapiens) (Q16828 whole entry, looked up): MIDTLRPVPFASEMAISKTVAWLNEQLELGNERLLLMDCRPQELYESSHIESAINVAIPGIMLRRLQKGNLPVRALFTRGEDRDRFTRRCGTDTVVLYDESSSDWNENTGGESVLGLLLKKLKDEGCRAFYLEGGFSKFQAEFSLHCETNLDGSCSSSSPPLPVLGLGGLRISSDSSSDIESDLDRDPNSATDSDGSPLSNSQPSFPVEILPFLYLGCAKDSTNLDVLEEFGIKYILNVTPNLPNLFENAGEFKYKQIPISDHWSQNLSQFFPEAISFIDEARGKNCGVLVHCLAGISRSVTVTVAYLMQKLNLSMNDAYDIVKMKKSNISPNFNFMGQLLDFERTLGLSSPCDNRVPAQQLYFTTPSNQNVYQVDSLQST
Chain of Muscarinic acetylcholine receptor M4 (Homo sapiens) (P08173 whole entry, looked up): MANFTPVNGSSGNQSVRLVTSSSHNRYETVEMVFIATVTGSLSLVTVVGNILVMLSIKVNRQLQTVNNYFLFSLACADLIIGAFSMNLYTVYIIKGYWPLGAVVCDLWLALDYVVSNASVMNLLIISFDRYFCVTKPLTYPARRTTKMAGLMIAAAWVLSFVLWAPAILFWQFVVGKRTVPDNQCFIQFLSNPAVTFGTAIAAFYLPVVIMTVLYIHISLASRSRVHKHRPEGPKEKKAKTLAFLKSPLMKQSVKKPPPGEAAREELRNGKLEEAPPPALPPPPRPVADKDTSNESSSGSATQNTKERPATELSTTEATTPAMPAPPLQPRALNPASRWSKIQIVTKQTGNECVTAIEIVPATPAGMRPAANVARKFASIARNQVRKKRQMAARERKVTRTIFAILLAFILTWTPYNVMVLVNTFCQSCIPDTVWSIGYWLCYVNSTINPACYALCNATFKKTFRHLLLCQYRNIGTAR

CC(C)(C)OC(=O)c1c(N)n(Cc2ccco2)c2nc3ccccc3nc12
cell count [1]: 394 | inhibition [1]: -12.8% (inactive) | inhibition of aggregation [2]: -3.4% (inactive) | nuclei count [2]: 81% | inhibition [3]: -57.4% (inactive) | nuclei count [3]: 127% | z-score [4, 18]: 0.353 | z-score [4, 19]: -0.801 | z-score [4, 20]: -1.16 | inhibition [5]: 13.4% (inactive) | fluorescence slope [6]: -0.293 (inactive) | NADPH fluorescence slope [7]: 5.9e-05 (inactive) | slope [8]: 0.00636 (inactive) | outcome [9]: inactive | inhibition [10]: 19.2% (inactive) | inhibition [11]: 6.73% (inactive) | inhibition [12]: -1.48% (inactive)

O=C1NC(=O)C(C/C=C/c2ccccc2)C(=O)N1
cell count [1]: 678 | inhibition [1]: -2.2% (inactive) | inhibition [3]: 29.3% (inactive) | nuclei count [3]: 154% | z-score [4, 18]: 0.051 | z-score [4, 19]: 0.145 | z-score [4, 20]: 0.14 | inhibition [5]: 16.5% (inactive) | fluorescence slope [6]: -0.473 (inactive) | NADPH fluorescence slope [7]: -4.7e-05 (inactive) | fluorescence slope [13]: 0.00573 (inactive) | outcome [9]: inactive | normalised thallium flux (F/F0 slope) [14]: 0.00969 (inactive) | normalized thallium flux [15]: 0.0324 (inactive) | thallium flux rate (normalised fluorescence) [16]: 0.0082 (inactive) | raw Tl+ flux slope (below DMSO = inhibition, above = activation) [17]: 0.0194 (inactive) | inhibition [10]: -5.46% (inactive)

Clc1ccc(CSC(Cn2ccnc2)c2ccc(Cl)cc2Cl)cc1 (stereo not given)
cell count [1]: 639 | inhibition [1]: 3.8% [at 2 µM, stronger effect = higher value, 0% TNFa-plus-vehicle, 100% no-TNFa wells] (inactive) | inhibition of aggregation [2]: -3.9% (inactive) | nuclei count [2]: 108% | inhibition [3]: -57.9% (inactive) | nuclei count [3]: 120% | z-score ([4]; measured here: cell density z-score, cells stimulated with TPA for 15 min): 0.528 | z-score ([4]; measured here: nuclear c-Myc green intensity z-score, cells stimulated with TPA for 15 min): 0.633 | z-score ([4]; measured here: nuclear pErk red intensity z-score, stronger effect = higher value, cells stimulated with TPA for 15 min): 0.478 | inhibition [5]: 10.2% [cells stimulated with TPA for 15 min] (inactive) | fluorescence slope [6]: -0.531 (inactive) | NADPH fluorescence slope [7]: -3.2e-05 (inactive) | slope [8]: 0.0071 (inactive) | outcome [9]: inactive; toxic [screened at 20 µM (by protocol)] | inhibition [10]: 31.3% (inactive) | inhibition [11]: 13.2% (inactive) | inhibition [12]: 7.53% (inactive)

COP(=O)(OC)C(O)C(Cl)(Cl)Cl (stereo not given)
cell count [1]: 659 | inhibition [1]: 4.7% (inactive) | inhibition of aggregation [2]: -21.7% (inactive) | nuclei count [2]: 104% | inhibition [3]: -58.1% (inactive) | nuclei count [3]: 126% | z-score [4, 18]: -0.465 | z-score [4, 19]: 1.59 | z-score [4, 20]: 0.972 | inhibition [5]: 23.4% (inactive) | fluorescence slope [6]: -0.462 (inactive) | NADPH fluorescence slope [7]: -6e-05 (inactive) | slope [8]: 0.00473 (inactive) | outcome [9]: inactive | inhibition [10]: 12.4% (inactive) | inhibition [11]: 17.5% (inactive) | inhibition [12]: 39.8% (inactive)

CN1CC[C@@]23CCCC[C@@H]2[C@@H]1Cc1ccc(O)cc13
cell count [1]: 612 | inhibition [1]: -2% (inactive) | inhibition of aggregation [2]: -9.3% (inactive) | nuclei count [2]: 78.9% | inhibition [3]: -41.4% (inactive) | nuclei count [3]: 127% | z-score [4, 18]: -1.02 | z-score [4, 19]: 0.228 | z-score [4, 20]: 2.32 | inhibition [5]: -3.03% (inactive) | fluorescence slope [6]: -0.439 (inactive) | NADPH fluorescence slope [7]: 2.4e-05 (inactive) | slope [8]: 0.00406 (inactive) | outcome [9]: inactive | inhibition [10]: -11.1% (inactive) | inhibition [11]: -1.46% (inactive) | inhibition [12]: 37.2% (inactive)
